About 83,000 compounds went through this panel and 20% of them were active in at least one assay; those are over-represented in the sample as a whole.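 Percent growth is the endpoint: 0 to 100 indicates growth inhibition (40 means 60% inhibition), 0 means no net growth, and negative values indicate cell death.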 Calls of active or inactive are those of the source. The calls were made as follows: active = growth percent below 10; inactive = the rest.
system: HL-60(TB) leukemia; experiment: NCI-60 one-dose screen, 48 h (100 = growth as untreated, 0 = no growth, -100 = all killed); details: 10 µM unless noted

| SMILES | growth |
| --- | --- |
| CCN(CC)c1ccc(/C=N/Nc2nc(-c3ccc(C)cc3)cs2)c(O)c1 | 70% (inactive) |
| Clc1ccc(Nc2nnc(-c3c[nH]c4ccccc34)o2)cc1 | 43.4% (inactive) |
| N#Cc1c(-c2ccc(Br)cc2)nc2n[nH]c(-c3ccc(Br)cc3)c2c1-c1ccc(F)cc1 | 80.4% (inactive) |
| CN1CCN(c2ccc(C(=O)/C=C/c3ccc(OC(F)F)cc3)cc2)CC1 | -26.7% (active) |
| O=C1Nc2ccc(F)cc2/C1=C/c1cccc(OCc2ccccc2)c1 | -17.4% (active) |
| Fc1ccc(-c2csc(Nc3cccc(Nc4nc(-c5ccc(F)cc5)cs4)c3)n2)cc1 | 74.3% (inactive) |
| Cc1cc(=O)oc2cc(OCCCCOc3ccc(/C=C/C(=O)Nc4ccc(F)c(Cl)c4)cc3)ccc12 | 97.6% (inactive) |
| O=C(Nc1ccc(F)cc1)Nc1nc2ccc([N+](=O)[O-])cc2s1 | -11.5% (active) |
| COC(=O)c1cc(C(=O)C(Br)Br)n2c1ccc1c3ccccc3ccc12 | 76.2% (inactive) |
| COc1cc(/C=C/C(=O)c2cnn(-c3cc(=O)[nH]c4ccccc34)c2C)cc(OC)c1OC | 0.36% (active) |
| C=C1CCC2C3(C)COC(c4ccccc4F)OC3CCC2(C)C1C/C=C1/C(=O)OCC1O (centres undefined) | -0.649% (active) |
| Cc1cc(=O)oc2cc(OCCOc3ccc(/C=C/C(=O)Nc4ccccc4N)cc3)ccc12 | 0.0457% (active) |
| COc1cc2c(cc1OC)/C(=C\c1sc(Nc3ccc(O)cc3)nc1O)C(C(=O)O)=N2 | -17.5% (active) |
| Cc1cc(C)nc(NS(=O)(=O)c2ccc(N/C(N)=N/c3nccc(-c4ccccc4)n3)cc2)n1 | -25.8% (active) |
| COc1cc(CNC(=O)[C@]23CCC(C)(C)CC2C2=CCC4[C@@]5(C)CCC(OC(C)=O)C(C)(C)C5CC[C@@]4(C)[C@]2(C)CC3)ccc1OCc1cn(-c2ccc(Cl)cc2Cl)nn1 (some centres undefined) | 105% (inactive) |
| O=C(c1ccccc1)n1ccc(-c2cc3cc(Br)ccc3oc2=O)n1 | -13.5% (active) |
| N/C(=N\N=C\c1ccc([N+](=O)[O-])cc1)c1c(N)nc(=S)[nH]c1-c1ccc(Cl)cc1Cl | 103% (inactive) |
| Cc1nc2sccn2c1-c1nnc(SCC(C)C)o1 | 93.2% (inactive) |
| N#Cc1c(-c2ccc(F)cc2)nc(SCc2ccc(F)cc2)nc1N1CCOCC1 | 85% (inactive) |
| O=C(Nc1cccc([N+](=O)[O-])c1)Nc1cccc([N+](=O)[O-])c1 | 92.4% (inactive) |

| SMILES | growth |
| --- | --- |
| O=C(N1c2ccccc2Sc2ccccc21)n1ccc2cccnc21 | 25.2% (inactive) |
| CN(C)c1nc(NCCNS(=O)(=O)c2ccc(C(=O)/C=C/c3ccc(C(F)(F)F)cc3)cc2)nc(N2CCOCC2)n1 | -25.1% (active) |
| CN(C)c1ccnc(CNCCSC2(c3ccccc3)c3ccccc3C=Cc3ccccc32)c1 | -42.8% (active) |
| Cc1cc(C)nc(/N=C(\N)Nc2ccc(S(=O)(=O)Nc3nc(C)cc(C)n3)cc2)n1 | 94.7% (inactive) |
| COc1cc2c(c(OC)c1OC)C(=O)CC(c1cccc(NC(=O)c3cc(NC(=O)[C@H](CO)NC(=O)OC(C)(C)C)ccc3Cl)c1)O2 (some centres undefined) | 36.6% (inactive) |
| COc1ccc2[nH]c(=O)c(CSc3ccc(Nc4nccc(-c5ccc(Cl)cc5)n4)cc3)cc2c1 | 86.1% (inactive) |
| Cc1ccc2nc(NC(=O)Nc3cccc(Cl)c3)sc2c1 | 95.7% (inactive) |
| Cc1ccc(Cl)cc1NC(=O)N/C(N)=N/c1nc2ccccc2s1 | -44.9% (active) |
| CC(=O)Nc1ccc(-c2cn(-c3cccc(C(=O)Nc4ccc(N5CCN(C)CC5)cc4)c3)nn2)cn1 | 64.6% (inactive) |
| O=C(CNc1nc(-c2ccccc2)cs1)Nc1cccc([N+](=O)[O-])c1 | -8.94% (active) |
| CSc1ccc(C(=O)Nc2ccc3nn(/C(C#N)=C/c4ccccn4)nc3c2)cc1 | -21.9% (active) |
| COc1cc2oc(-c3cccc(C(=O)Nc4ccc(Cl)cc4)c3)cc(=O)c2c(OCC(=O)N[C@@H](Cc2ccccc2)C(=O)O)c1OC | 115% (inactive) |
| Cc1nn(-c2ccccc2)c2ncn(CC(=O)N/N=C/c3c[nH]c4ccccc34)c(=O)c12 | 83.8% (inactive) |
| COC[C@@H](CC(C)C)N=C1NC(=O)/C(=C/c2ccc3ncoc3c2)N1 | 1.03% (active) |
| COc1cccc2nc(Nc3cccc(NC(=O)c4ccc(CN5CCCN(C)CC5)c(C(F)(F)F)c4)c3)ccc12 | -54.3% (active) |
| Brc1ccc(-c2n(Cc3ccc4ccccc4c3)c(-c3ccccc3)c(-c3ccccc3)[n+]2Cc2ccc3ccccc3c2)cc1 | -5.57% (active) |
| O=C(Nc1cc(Cl)cc(Cl)c1)Nc1cc(Cl)cc(Cl)c1 | -15.1% (active) |
| COc1ccc(/C=C/C(=O)c2ccc(OC)c(S(N)(=O)=O)c2)c(C(F)(F)F)c1 | 3.73% (active) |
| COc1cc2oc(-c3cccc(C(=O)Nc4ccc(Cl)cc4)c3)cc(=O)c2c(OCCNC(=O)[C@H](CCC(=O)OC(C)(C)C)NC(=O)OC(C)(C)C)c1OC | 101% (inactive) |

Reference: PubChem BioAssay (NCI)
